Test results as given in PubChem BioAssay (NCATS).
Inconclusive results are not listed. Active and inactive are the calls of the source. The call rests on the fitted dose curve; in most records, active means well fitted inhibition curve with a large enough effect; inconclusive means small, poorly fitted or top-dose-only effect; inactive means no such curve, though single readings can be large or run the other way.

Tested on: Zika virus NS2B-NS3 protease (linked construct)
Assay: Primary screen NINDS Rhodamine qHTS for Zika virus inhibitors (AID 1347160); further: nearly all actives have a fitted effect of over 55% in size
Details: purified NS2B-NS3 protease, Rhodamine110 substrate fluorescence; series mostly up to 57.1 µM; activity change, negative = inhibition: at the top concentration
How it was run: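 Percent inhibition, normalized to uninhibited and enzyme-free controls, is fitted to a 4-parameter Hill equation. Fluorescence change comes from a 15-min cleavage of 1.5 microM bis-peptide Rhodamine110 substrate by 25 nM linked NS2B-NS3 at room temperature.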
On the % scale 0 is the no-effect control and ±100 the full control effect.

SMILES	outcome	activity change, negative = inhibition
CCCn1c(=O)c2[nH]c(-c3ccc(OCC(=O)O)cc3)nc2n(CCC)c1=O	inactive	–
CC1CC2OC3(OC2C(C)(C)O)C1C1(C)CCC24CC25CCC(O[C@@H]2OC[C@@H](O)[C@H](O)[C@H]2O)C(C)(C)C5CC=C4C1(C)C3O (stereo partly specified)	–	-5.56% [at 15.1 µM] (inactive)
N=c1nc2n(cc1F)C1OC(CO)C(O)C1O2 (stereo unspecified)	inactive	–
CN(C)c1nc(NC2CCC(NC(=O)c3ccc(F)c(F)c3)CC2)nc2ccccc12 (stereo unspecified)	–	412% (inactive)
CC(C)(C#N)c1ccc(N2C(=O)OCc3cnc4ccc(-c5cnc6ccccc6c5)cc4c32)cc1	–	6.42% (inactive)
CC1(C)CCCC2(C)C=C(C(=O)O)C(O)CC12 (stereo unspecified)	–	14.2% (inactive)
CC(C)(C)OC(=O)N1CCC(OCc2nc(-c3ccncc3)no2)CC1	–	-6.03% (inactive)
O=C(c1ccccc1)c1ccc2nc(NC(=O)c3csc(C4CCN(c5ncnc6ccsc56)CC4)n3)[nH]c2c1	–	11.7% (inactive)
COc1ccc(Oc2cc(C)c(-c3csc(NC(=O)c4ccncc4)n3)c(C)c2)cc1	–	-5.62% (inactive)
Cc1cccc(/C=N/Nc2cc(N3CCOCC3)n3nc(-c4ccncc4)cc3n2)c1	–	-2.84% (inactive)
O=C(/C=C\n1cnc(-c2cc(C(F)(F)F)cc(C(F)(F)F)c2)n1)N1CC(F)(F)C1	–	7.45% (inactive)
